In the library only some 1.3% were active in any assay of this set; here they are far more common.
FBPA Giardia inh – Giardia lamblia aldolase inhibition; A8B2U2; purified Giardia FBPA; Potency, µM (highest dose often 59.6 µM), actives largely listed as inhibitors; 0.71% of 290,000 active; AID 2451; note: nearly all actives have a fitted effect of over 55% in size
Target sequence (A8B2U2 whole entry, looked up): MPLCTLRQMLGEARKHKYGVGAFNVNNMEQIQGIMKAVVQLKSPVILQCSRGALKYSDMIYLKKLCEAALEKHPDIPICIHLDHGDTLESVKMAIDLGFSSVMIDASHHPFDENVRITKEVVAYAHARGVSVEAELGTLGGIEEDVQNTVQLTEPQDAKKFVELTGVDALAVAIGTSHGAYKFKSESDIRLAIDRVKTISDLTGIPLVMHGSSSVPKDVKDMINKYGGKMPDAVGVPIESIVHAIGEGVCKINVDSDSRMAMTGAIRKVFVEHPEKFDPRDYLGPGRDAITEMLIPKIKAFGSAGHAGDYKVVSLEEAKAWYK
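Giardia FBPA (40 nM reagent) was preincubated 10 min at RT with compound (up to 57.5 uM final), then substrate plus GAPDH/TPI/NAD/arsenate coupling system with diaphorase/resazurin was added; resorufin fluorescence (525/598 nm) was read after 20 min.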
LmPK inhibitor – LmPK (Leishmania mexicana) enzyme inhibition. Q27686. purified LmPK, Kinase-Glo ATP luminescence, 1 h. Potency, µM (highest dose often 57.5 µM), usual class: inhibitors. 0.37% of 290,000 active
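Screened at intermediate enzyme activity to detect both inhibitors and activators: LmPK at 0.1 nM, with a 0.5 nM enzyme column as activation reference. PEP 0.5 mM, ADP 0.1 mM; ATP detected by luminescence after 1 h.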
AmpC inh detg – inhibitors of E. coli AmpC beta-lactamase with detergent; Potency, µM (top dose mostly 114 µM), usual class: inhibitors; 0.041% of 370,000 active; AmpC hydrolysis of nitrocefin, absorbance 480 nm, 0.01% Triton; AID 485294; P00811; note: nearly all actives have a fitted effect of over 25% in size
Target sequence (P00811 whole entry, looked up): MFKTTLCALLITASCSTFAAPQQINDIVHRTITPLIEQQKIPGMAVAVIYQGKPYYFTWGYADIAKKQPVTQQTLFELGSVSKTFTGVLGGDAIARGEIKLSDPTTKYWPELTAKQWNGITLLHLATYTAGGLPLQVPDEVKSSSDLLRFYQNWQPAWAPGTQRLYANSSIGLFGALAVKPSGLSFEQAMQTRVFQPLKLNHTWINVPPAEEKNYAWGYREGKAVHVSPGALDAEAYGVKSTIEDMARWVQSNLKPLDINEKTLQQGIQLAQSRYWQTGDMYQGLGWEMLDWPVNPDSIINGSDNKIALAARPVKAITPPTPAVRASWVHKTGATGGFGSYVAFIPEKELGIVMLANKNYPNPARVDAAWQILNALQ
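20 mM phosphate pH 7.0 + 0.01% (detergent screen) or 0.0001% Triton X-100; 5.3 nM AmpC reagent; cpd preinc 15 min RT; nitrocefin (800 uM stock) to start; A480 q20 s × 4 min; Activity was normalised to no-enzyme and no-compound control wells.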
AmpC no deterg – blocks E. coli AmpC beta-lactamase in detergent-free assay | P00811 | AmpC nitrocefin hydrolysis, absorbance 480 nm, 0.0001% Triton | Potency, µM (highest dose often 57.1 µM), actives largely listed as inhibitors | 0.52% of 330,000 active | AID 485341; note: nearly all actives have a fitted effect of over 20% in size
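AmpC (5.3 nM in the dispensed reagent) in 20 mM phosphate pH 7.0 with 0.01% (detergent screen) or 0.0001% Triton X-100 was preincubated with compounds for 15 min at room temperature. Nitrocefin was then added from an 800 uM solution, and hydrolysis was followed at 480 nm.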
AMA1 RON2 block – AMA1-RON2 (P. falciparum) interaction inhibition | AlphaScreen AMA1-biotinylated RON2 peptide binding | Potency, µM (series often up to 58.2 µM), actives largely listed as inhibitors | 0.2% of 360,000 active | AID 720542; note: nearly all actives have a fitted effect of over 45% in size
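AMA1 (3D7) with his tag at 25 nM final met compounds first, then biotinylated RON2 peptide at 25 nM; detection used donor plus acceptor beads, 10 µg/mL apiece, read by AlphaScreen after 30 min at room temperature.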
Hits are given with their value; 0 = inactive; ? = inconclusive; - = no result given; [ ] = another dose, or the depositor's remark. Calls come from the whole dose curve; as a rule, active = well fitted curve in the direction sought with a large enough effect; inconclusive = small, poorly fitted or top-dose-only effect, or another doubt; inactive = no such curve, though single readings can be large; an effect the other way counts as inactive or inconclusive.

SMILES | FBPA Giardia inh | LmPK inhibitor | AmpC inh detg | AmpC no deterg | AMA1 RON2 block
COc1ccc2nc(NC(=O)c3cc(C)oc3C)sc2c1 | 0 | 25.1µM | 0 | 0 | 0
CN1C(=O)C(CC#N)(C2(CC#N)C(=O)N(C)c3ccccc32)c2ccccc21 (configuration not stated) | - | - | - | - | 0
Cc1c(C(=O)NCCSCc2ccccc2Cl)cccc1[N+](=O)[O-] | 0 | 0 | 0 | 0.25µM | 0
CCOc1cccc(/C=N/NC(=S)Nc2ccccc2[N+](=O)[O-])c1O | 0 | 0 | 0 | 0 | 0
COc1ccc(C2=CC(=O)C=CC2=O)cc1 | 16µM | 2.5µM | ? | 32µM | -
COc1ccccc1CNC(=O)C1CCN(S(=O)(=O)c2ccc3c(ccn3C)c2)CC1 | - | - | 0 | - | -
COc1ccc(C)cc1NC(=O)NCc1ccc2c(c1)CCN2C(=O)c1ccccc1 | - | - | 0 | - | -
COc1ccc(-c2n[nH]c(=S)n2-c2ccc(Br)cc2)cc1OC | 0 | 17.8µM | ? | 0 | 0
COc1cccc(NC(=S)/C(=C(\[O-])c2ccc(OC(F)F)cc2)[n+]2ccccc2)c1 | ? | 0 | 0 | 0 | 0
CN(C)S(=O)(=O)c1cccc(NC(=O)COC(=O)c2cccc(S(=O)(=O)N3CCc4ccccc4C3)c2)c1 | 0 | 0 | 0 | 0 | 0
COc1cccc(C(=O)O/N=C(\N)c2ccccn2)c1 | 0 | 14µM | 0 | 0 | 0
C[C@H](N)C(=O)N[C@@H](CO)C(=O)N[C@H](C(=O)N[C@H](C(=O)N[C@H](C(=O)N[C@@H](CC(N)=O)C(=O)N[C@@H](Cc1ccc(O)cc1)C(=O)N[C@H](C(=O)O)[C@@H](C)O)[C@@H](C)O)[C@@H](C)O)[C@@H](C)O | 0 | - | - | - | -
Cc1ccccc1NP1(=O)OCCCN1Cc1ccccc1Cl (configuration not stated) | - | - | - | - | 0
CCN1CCN(c2cc(N3CCN(C(=O)c4ccco4)CC3)c3c4c(onc24)-c2ccccc2C3=O)CC1 | ? | 0 | 0 | 0 | 22µM
COc1ccc2nc(-c3ccc(N(C)C)cc3)sc2c1 | 0 | - | - | - | -
CCN(c1ccccc1)S(=O)(=O)c1ccc(OC)c(NC(=O)CCc2nc3ccccc3c(=O)[nH]2)c1 | - | - | ? | 35µM | 0
COc1ccccc1N1CCN(Cc2ccc(OC)c(OC)c2OC)CC1 | 0 | 0 | ? | 0 | 0
COc1ccc(-n2nc([N+](=O)[O-])c(=NCCc3ccc(C)cc3)n2O)cc1 | 0 | 0 | 0 | 0 | ?
Cc1ccc(C)c(-n2c(-c3ccc4c(c3)OCO4)n[nH]c2=S)c1 | 0 | 3.98µM | 0 | 0 | 0
Oc1ccc(NCc2cccc(OCc3ccccc3)c2)cc1 | 16µM | 0 | 0 | 0 | 0
COc1ccccc1N1CCN(Cc2ccc(F)cc2)CC1 | 0 | 0 | 0 | 0 | 0
Cc1c(C(=O)N(C)C)sc2c1c(=O)n(-c1ccc(Cl)c(Cl)c1)c(=O)n2CC(=O)N1CCCCC1C (configuration not stated) | - | - | 0 | - | -
O=C(Nc1nc(-c2cc3ccccc3o2)cs1)c1ccc(S(=O)(=O)N2CCCC2)cc1 | 0 | 0 | 0 | 17.8µM | 0
CC(C)c1cc2c(c(O)c1O)[C@@]1(C(=O)O)CCCC(C)(C)[C@@H]1CC2 | 10µM | - | - | - | -
CCCOc1cccc(-c2cc(C(=O)NN)c3ccccc3n2)c1 | 0 | 0 | 0 | 10µM | 0
SMILES | FBPA Giardia inh | LmPK inhibitor | AmpC inh detg | AmpC no deterg | AMA1 RON2 block
CSc1ccccc1NC(=O)c1cc(CC(C)C)on1 | 0 | 0 | 0 | 10µM | 0
O=NN(CC(=O)NNc1ccccc1)CC(=O)NNc1ccccc1 | - | - | - | - | 0
COc1ccc(Oc2nc(-c3cccnc3)nc3ccccc23)cc1 | 0 | 0 | 0 | 0 | 0
Cc1ccc(C)c(OCC(=O)NNC(=O)CCN2CCN(c3ccccc3)CC2)c1 | - | - | 0 | 0 | 0[11.6 µM]
CCCCOc1ccc(C(=O)NCC(=O)NCc2ccccn2)cc1 | - | - | 0 | 0 | 0
CC(c1ccon1)N(C)C(=O)c1cccc(OC2CCN(S(C)(=O)=O)CC2)c1 (configuration not stated) | - | - | - | - | 0
O=C(COc1ccccc1)Nc1nnc(-c2ccc3c(c2)CCCC3)o1 | 0 | 0 | ? | 10µM | 0
COc1ccc(C2c3sc(=O)[nH]c3SC3C4CCC(C4)C23)cc1OC (configuration not stated) | 0 | 0 | 0 | 0 | 0
CC(C)c1ccc(NC(=O)Cn2cc(S(=O)(=O)N3CCN(c4ccccc4F)CC3)c3ccccc3c2=O)cc1 | - | - | 0 | - | -
CC(C)c1ccc(NC2CCCN(C(=O)CN3CCCCC3=O)C2)cc1 (configuration not stated) | - | - | - | - | 0
Nc1ccc2ncccc2c1 | 2.2µM | 0 | 0 | 0 | 0
O=C(NCc1cccs1)c1ccc2nc([C@@H]3O[C@H](CO)[C@H](O)[C@H](O)[C@H]3O)[nH]c2c1 | - | - | - | - | 0
COc1ccc(C(=O)Nc2ccc3c(c2)Cc2ccccc2-3)cc1 | - | 0 | 0 | 0 | 0
CC(C)Cc1cc(C(=O)Nc2cccnc2)no1 | 0 | 0 | ? | 0 | 0
O=c1c2cn[nH]c2nc(SCc2ccccc2F)n1-c1ccc(Br)cc1 | 0 | 0 | ? | 11µM | 0
O=C(N/N=C/c1cccs1)c1cccc(S(=O)(=O)Nc2ccc(Cl)cc2)c1 | 0 | 0 | 0 | 14.1µM | 0
COc1cccc(CN2CCN(c3ncccn3)CC2)c1OC | ? | 0 | 0 | 0 | ?
CS(=O)(=O)n1c2ccccc2c(=O)n1-c1ccccc1CCl | - | - | - | - | 0
COC(=O)c1sc(NC(=S)NC(=O)c2ccc(F)cc2)nc1C | 0 | 0 | 0 | 0 | -
[O-]/C(=C(\C(=S)Nc1cccc2ccccc12)[n+]1ccccc1)c1ccc(OC(F)F)cc1 | 22µM | 0 | ? | 0 | 0
Cc1ccc(CNC(=O)C(NS(=O)(=O)c2cccs2)C(C)C)cc1 (configuration not stated) | 0 | 0 | 0 | 0 | 0
COCC(=O)N1C[C@@H](C)[C@@H](OC)CN(C)C(=O)c2ccc(NC(=O)c3cnccn3)cc2OC[C@H]1C | - | - | - | - | 0
COc1ccc(-n2nc([N+](=O)[O-])c(=NCCC3=CCCCC3)n2O)cc1 | 0 | 0 | 0 | 0 | 16µM
Cc1cc(C)c2oc(C(=O)N3CCN(C)CC3)cc(=O)c2c1 | 0 | 0 | 0 | 0 | 0
O=C(O)CCNc1cc(N2CCN(C(=O)c3ccco3)CC2)c2noc3c2c1C(=O)c1ccccc1-3 | ? | 0 | 0 | 0 | 32µM
SMILES | FBPA Giardia inh | LmPK inhibitor | AmpC inh detg | AmpC no deterg | AMA1 RON2 block
C=C1c2cccc(O)c2C(O)=C2C(=O)[C@]3(O)C(O)=C(C(N)=O)C(=O)[C@@H](N(C)C)[C@@H]3[C@@H](O)[C@H]12 | ? | 0 | ? | 0 | 3.2µM
N/C(=N\OC(=O)c1ccc2c(c1)OCO2)c1cccc(Br)c1 | 0 | 13µM | 0 | 0 | 0
Oc1cc(-c2ccccc2)c2ccccc2c1 | 5.6µM | 0 | 0 | 0 | 0
Cc1ccc(C)c(-n2c(-c3ccncc3)n[nH]c2=S)c1 | ? | 20µM | 0 | 0 | 0
Cc1ccc2c(c1)N(C(=O)CCC(=O)N1CCC(C(N)=O)CC1)CCO2 | 0 | 0 | 0 | 0 | 0
COC(=O)C1C(=O)c2c([nH]c(C(=O)OC3CCCC3C)c2C)CC1C (configuration not stated) | 0 | 0 | ? | 7.08µM | 0
CCCCNC(=O)c1ccc2c(c1)N(CC)C(=O)c1ccccc1S2(=O)=O | 0 | 0 | ? | 44.7µM | 0
CC(C)N(C(=O)Nc1ccc2nccnc2c1)C(C)C | 3.5µM | 0 | 0 | 0 | 0

Bioassay records (PubChem)
